Screening data: PubChem, National Center for Advancing Translational Sciences (NCATS)
Marburg entry inh: Marburg virus entry inhibition | Marburg virus pseudotyped entry inhibition, cell reporter | Potency, µM (doses to about 37.8 µM), without a hit: at the top dose activity change, negative = inhibition, actives largely listed as inhibitors | 300,000 compounds, 1.8% hits | AID 540276; calls by dose curve; tested in HEK293 cells; further: potency means the concentration at half of the fitted maximal effect
HCMV inh: blocks human cytomegalovirus replication; HFF cells, HCMV-luciferase reporter, 72 h; stronger effect = lower value; 410,000 compounds, 4.5% hits; activity change, negative = inhibition, % at 57.5 µM; in the data active means activity change below about -60%; inconclusive means no clear call, values can overlap the other calls; inactive means above about -39%
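Screen run at 2 compound doses on HFFs infected with reporter HCMV, MOI 1 PFU/cell. Luciferase activity from cell lysates at 72 h post infection gave inhibition relative to buffer-only and Salinomycin wells.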
FMDV antiviral: blocks foot and mouth disease virus; AID 1159524; Potency, µM (series often up to 57.9 µM), without a hit: at the top dose activity change, negative = inhibition, most hits filed as inhibitors; 410,000 compounds, 1.2% hits; FMDV antiviral cell-based qHTS; calls by dose curve; tested in HEK293T cells; further: read-out not given here; potency means the concentration at half of the fitted maximal effect; nearly all actives have a fitted effect of over 45% in size
LASV entry inh: Lassa virus entry inhibition | Lassa virus pseudotype entry inhibition, cell reporter | Potency, µM (series often up to 37.9 µM), without a hit: top-dose activity change, negative = inhibition, actives largely listed as inhibitors | 300,000 compounds, 1.2% hits | AID 540256; calls by dose curve; tested in HEK293 cells; further: potency means the concentration at half of the fitted maximal effect; nearly all actives have a fitted effect of over 50% in size
* = called active by the depositor; ? = inconclusive; / = no result given; ! = not active in a repeat; [ ] = remark or other dose. Hits are enriched below; roughly 6.2% of the tested compounds scored in any of these assays. On the % scale 0 is the no-effect control and ±100 the full control effect.

SMILES	Marburg entry inh	HCMV inh	FMDV antiviral	LASV entry inh
COc1ccc(NC(=O)C2CCN(S(=O)(=O)c3ccc4c(c3)NC(=O)C(C)S4)CC2)cc1 (stereo not given)	?	?	0.0%	-11.1%[46.1 µM]
COc1ccc(NC(=O)C2=C(C)C(=O)OC23CCN(C(C)C)CC3)cc1Cl	/	-4.0	11.2%	18.2%[46.1 µM]
CC1=Nc2cc(C(=O)N3CCCC3)ccc2Sc2c(C)ccc(C)c21	/	-99.6*	0.0%	/
C[C@@H]1CN([C@H](C)CO)C(=O)c2cc(NS(=O)(=O)c3ccccc3)ccc2O[C@@H](C)CCCCO[C@@H]1CN(C)Cc1ccccc1	/	-18.1	/	/
COc1ccc(C(=O)NCCS(=O)(=O)NCc2ccccc2)cc1	-19.2%	-97.8*	25.3%	-1.3%
COc1ccc(NC(=O)CN2CCN(CC(=O)Nc3ccccc3Cl)CC2)cc1Cl	-1.7%	8.3	39.8µM*	-11.3%
Cn1c(C(=O)N2CCCC(C(=O)N3CCN(c4ccccc4)CC3)C2)cc2sccc21 (stereo not given)	?	-28.1	?	/
Cc1cccc(N2CCN(C(=O)c3ccc4c(c3)N(Cc3ccccc3F)C(=O)c3ccccc3S4=O)CC2C)c1 (stereo not given)	12.6µM*	-63.7*	-12.4%	?
COc1ccc(CCN2C(=O)/C(=C\c3ccco3)SC2=S)cc1OC	-2.8%	-95.6*	?	2.0%
O=c1c2cccnc2[nH]c(=S)n1CCCN1CCN(c2ccc(F)cc2)CC1	4.61µM*	-24.4	-18.5%	5.8µM*
CC(=O)Nc1cncc(-c2ccccc2F)n1	/	-95.5*	-20.2%	/
COc1ccc(NC(=O)c2oc3ccccc3c2NC(=O)c2cccc(F)c2)c(OC)c1	-19.4%[46.1 µM]	-4.5	-18.8%	14.9%[46.1 µM]
CC(CNC(=O)CCCn1c(=O)c2cccn2c2cccnc21)c1ccccc1 (stereo not given)	/	-69.2*!	15.0%	3.5%[46.1 µM]
COc1ccc(Cl)cc1NC(=O)c1cc(=O)c2cc(C)cc(C)c2o1	?	10.1	-16.2%	4.8%[46.1 µM]
COc1ccc([N+](=O)[O-])cc1N(CC(O)CN(CC(C)C)CC(C)C)S(=O)(=O)c1ccccc1 (stereo not given)	11.6µM*	75.9	2.7%	4.7%
CCOC(=O)c1c(C)n(-c2ccccc2)c2ccc(OC(=O)c3cccc(C)c3)cc12	/	-5.5	9.1%	11.7%[46.1 µM]
CCc1nnc(NC(=O)c2nc(S(=O)(=O)Cc3ccccc3)ncc2Cl)s1	?	-101.0*	-68.7%	?
Cc1ccc(-c2nc(-c3ccccn3)no2)cc1Cl	?	-64.1*	-83.7%	1.41µM*
O=C(Cn1c(=O)n(-c2ccccc2)c(=O)c2sc3ccccc3c21)N1CCCC1	4.3%[46.1 µM]	-18.9	-11.2%	5.1%[46.1 µM]
COc1ccc(/C=N/NC(=O)Cc2cccs2)cc1	/	78.8	82.8%	/
Cc1cccc(N2CCN(C(=O)CSCc3ccc(F)cc3)CC2)c1C	/	-26.7	-2.9%	4.3%[46.1 µM]
Cc1ccc(Cc2c(-c3cccc(Br)c3)nc3c4ccccc4ccn23)cc1	/	79.3	/	/
Cc1ccc(-c2nnc(Nc3ccc4c(c3)OCO4)c3ccccc23)cc1S(=O)(=O)NCCO	-14.8%	-93.8*	?	-15.7%
COc1cccc(NC(=O)N2CCN(c3nc(-c4cccc(OC)c4)cs3)CC2)c1	/	-71.1*	31.6µM*	/
CC(=O)Nc1sc2c(c1CN1CCCC1)CCCC2	?	8.5	-18.2%	-16.1%
SMILES	Marburg entry inh	HCMV inh	FMDV antiviral	LASV entry inh
COc1cccc(CNC(=O)c2cccn2-c2nnc(N3CCCC3)s2)c1	/	0.0	0.7%	-8.2%[46.1 µM]
CCOC(=O)[C@]12C[C@]3(C)CCN(C(=O)N[C@@H]1c1ccccc1)[C@@H]32	33.8%[14.2 µM]	/	/	/
CCCc1c(C(=O)N/N=C(\C)c2ccccn2)nnn1-c1nonc1N	/	-97.7*	-21.9%	/
Cc1ccc(CNC(=O)c2ccc(NC3=NC4CS(=O)(=O)CC4S3)cc2)cc1 (stereo not given)	/	-67.6*	-6.5%	/
C=CCn1c(Cc2ccccc2)nc2c(cnn2-c2ccccc2)c1=O	?	?	28.2µM*	?
COc1ccc(CCCc2nnc(SCC(=O)Nc3cc(F)ccc3C)o2)cc1	-4.3%[46.1 µM]	-4.6	-24.3%	11.4%[46.1 µM]
CC(=O)c1ccc(N2CCN(S(=O)(=O)c3ccc4c5c3CC(=O)N5CC(C)S4)CC2)cc1 (stereo not given)	/	/	14.1µM*	/
COc1cc(NC(=O)CSc2nc3ccccc3nc2Cc2ccc(Cl)cc2)cc(OC)c1	/	0.0	2.51µM*	-15.7%[46.1 µM]
O=C(O)c1cccc(NS(=O)(=O)c2ccc(S(=O)(=O)N3CCOCC3)cc2)c1	/	-76.3*	-15.7%	/
O=C(Cn1c(SCC(=O)Nc2ccc(F)cc2)nc2ccccc21)NCc1ccc(Cl)cc1	/	-74.0*	-24.7%	?
COc1cc2c(cc1OC)[C@@H]1O[C@](CCCCN3C(=O)c4ccccc4C3=O)(C2)OC2=C1C(=O)CC(C)(C)C2	-8.8%[14.2 µM]	/	/	/
CCC(CC)C(C(=O)NCc1ccccc1)N(C)Cc1ccc(Cl)c(Cl)c1 (stereo not given)	/	-1.1	?	/
COC(=O)[C@@H]1CCCN1C(=O)c1cc(NC(=O)C2CCC2)c2c(c1)nc(-c1ccncc1)n2C	/	/	-9.6%	/
O=C1/C(=C/c2ccncc2)SC(=S)N1Nc1ccccc1	?	100.3	20µM*	-11.2%
